Laboratory results taken from the supplement of paper PMC12067093, “Discovery and optimisation of a covalent ligand for TRIM25 and its application to targeted protein ubiquitination” (Chemical Science, 2025).
About 21,000 targets were measured; listed, in parts, are those with the largest changes and a random draw of the rest.

Compound: Cc1cc(ccc1-c1ccccc1)C(=O)N1CCCN(CC1)C(=O)CCl [compound 10]
Test: probe-labelled cysteine peptide fold change vs DMSO (competition) (log2 fold change); higher = less target engagement (more negative = stronger competition)
Conditions: THP-1, incubation time: 4 h
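Also: competitive profiling in live THP-1 cells: cysteine peptides tagged with an iodoacetamide desthiobiotin (IA-DTB) probe, intensity after compound treatment relative to DMSO-treated cells.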

Sequence of UniProt Q9UBS8 (Q9UBS8 whole entry, looked up): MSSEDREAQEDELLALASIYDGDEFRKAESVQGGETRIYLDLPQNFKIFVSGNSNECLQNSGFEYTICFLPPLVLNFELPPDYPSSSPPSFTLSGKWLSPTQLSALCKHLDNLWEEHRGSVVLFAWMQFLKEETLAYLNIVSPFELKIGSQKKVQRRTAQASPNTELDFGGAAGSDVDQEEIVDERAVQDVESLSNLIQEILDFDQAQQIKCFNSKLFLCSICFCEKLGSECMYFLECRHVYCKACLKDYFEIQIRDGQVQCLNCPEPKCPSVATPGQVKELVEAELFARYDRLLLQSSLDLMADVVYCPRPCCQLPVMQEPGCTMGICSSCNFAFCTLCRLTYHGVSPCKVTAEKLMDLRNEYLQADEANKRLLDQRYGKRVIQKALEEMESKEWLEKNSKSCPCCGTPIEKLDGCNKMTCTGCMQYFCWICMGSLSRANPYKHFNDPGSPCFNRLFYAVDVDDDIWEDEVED
Sequence of UniProt Q8IY92 (Q8IY92 whole entry, looked up): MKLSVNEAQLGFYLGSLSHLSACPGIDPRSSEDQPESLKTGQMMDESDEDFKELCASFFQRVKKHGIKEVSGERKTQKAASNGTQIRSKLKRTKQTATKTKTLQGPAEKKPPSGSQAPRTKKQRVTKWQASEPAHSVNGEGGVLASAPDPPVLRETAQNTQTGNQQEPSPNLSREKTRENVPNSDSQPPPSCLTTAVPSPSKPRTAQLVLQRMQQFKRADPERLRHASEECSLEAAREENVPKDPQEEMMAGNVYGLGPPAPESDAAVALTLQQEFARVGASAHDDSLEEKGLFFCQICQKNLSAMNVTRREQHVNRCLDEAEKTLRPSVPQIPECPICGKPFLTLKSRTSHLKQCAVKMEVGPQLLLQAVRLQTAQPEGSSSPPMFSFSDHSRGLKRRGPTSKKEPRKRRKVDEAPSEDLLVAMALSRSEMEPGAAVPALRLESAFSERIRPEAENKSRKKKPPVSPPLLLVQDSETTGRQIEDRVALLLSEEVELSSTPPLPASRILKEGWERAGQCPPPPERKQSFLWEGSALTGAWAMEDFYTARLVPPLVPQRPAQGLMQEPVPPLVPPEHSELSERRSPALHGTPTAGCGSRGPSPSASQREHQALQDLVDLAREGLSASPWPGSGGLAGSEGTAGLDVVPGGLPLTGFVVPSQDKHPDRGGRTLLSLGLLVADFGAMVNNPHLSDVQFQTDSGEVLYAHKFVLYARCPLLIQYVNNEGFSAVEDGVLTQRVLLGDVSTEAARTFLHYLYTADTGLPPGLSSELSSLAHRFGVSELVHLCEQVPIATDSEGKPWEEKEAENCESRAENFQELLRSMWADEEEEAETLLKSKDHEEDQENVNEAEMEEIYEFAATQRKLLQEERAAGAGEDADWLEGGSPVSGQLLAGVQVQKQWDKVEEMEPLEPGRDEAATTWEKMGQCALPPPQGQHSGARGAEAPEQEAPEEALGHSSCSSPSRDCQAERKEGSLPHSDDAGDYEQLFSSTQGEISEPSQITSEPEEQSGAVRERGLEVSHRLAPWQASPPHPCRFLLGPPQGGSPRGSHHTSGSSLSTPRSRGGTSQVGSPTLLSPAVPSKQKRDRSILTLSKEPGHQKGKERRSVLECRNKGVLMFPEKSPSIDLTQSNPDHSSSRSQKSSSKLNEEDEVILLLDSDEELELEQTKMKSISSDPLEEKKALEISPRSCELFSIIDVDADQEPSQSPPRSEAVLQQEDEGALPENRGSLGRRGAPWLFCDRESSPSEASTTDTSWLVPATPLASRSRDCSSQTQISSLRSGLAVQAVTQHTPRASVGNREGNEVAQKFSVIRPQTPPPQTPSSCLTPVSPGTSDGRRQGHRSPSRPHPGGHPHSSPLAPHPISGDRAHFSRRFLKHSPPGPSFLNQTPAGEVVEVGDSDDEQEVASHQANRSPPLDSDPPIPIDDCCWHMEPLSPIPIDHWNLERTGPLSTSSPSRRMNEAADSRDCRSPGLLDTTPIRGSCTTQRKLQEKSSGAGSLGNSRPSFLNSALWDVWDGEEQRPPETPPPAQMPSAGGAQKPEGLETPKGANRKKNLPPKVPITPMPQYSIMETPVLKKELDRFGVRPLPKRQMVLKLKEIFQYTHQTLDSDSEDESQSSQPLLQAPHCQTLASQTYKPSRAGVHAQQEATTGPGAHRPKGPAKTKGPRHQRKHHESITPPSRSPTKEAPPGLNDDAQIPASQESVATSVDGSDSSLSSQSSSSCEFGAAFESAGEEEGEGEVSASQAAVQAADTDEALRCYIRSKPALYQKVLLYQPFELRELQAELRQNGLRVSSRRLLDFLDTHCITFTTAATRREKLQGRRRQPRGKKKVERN
Sequence of UniProt Q9BWH6 (Q9BWH6 whole entry): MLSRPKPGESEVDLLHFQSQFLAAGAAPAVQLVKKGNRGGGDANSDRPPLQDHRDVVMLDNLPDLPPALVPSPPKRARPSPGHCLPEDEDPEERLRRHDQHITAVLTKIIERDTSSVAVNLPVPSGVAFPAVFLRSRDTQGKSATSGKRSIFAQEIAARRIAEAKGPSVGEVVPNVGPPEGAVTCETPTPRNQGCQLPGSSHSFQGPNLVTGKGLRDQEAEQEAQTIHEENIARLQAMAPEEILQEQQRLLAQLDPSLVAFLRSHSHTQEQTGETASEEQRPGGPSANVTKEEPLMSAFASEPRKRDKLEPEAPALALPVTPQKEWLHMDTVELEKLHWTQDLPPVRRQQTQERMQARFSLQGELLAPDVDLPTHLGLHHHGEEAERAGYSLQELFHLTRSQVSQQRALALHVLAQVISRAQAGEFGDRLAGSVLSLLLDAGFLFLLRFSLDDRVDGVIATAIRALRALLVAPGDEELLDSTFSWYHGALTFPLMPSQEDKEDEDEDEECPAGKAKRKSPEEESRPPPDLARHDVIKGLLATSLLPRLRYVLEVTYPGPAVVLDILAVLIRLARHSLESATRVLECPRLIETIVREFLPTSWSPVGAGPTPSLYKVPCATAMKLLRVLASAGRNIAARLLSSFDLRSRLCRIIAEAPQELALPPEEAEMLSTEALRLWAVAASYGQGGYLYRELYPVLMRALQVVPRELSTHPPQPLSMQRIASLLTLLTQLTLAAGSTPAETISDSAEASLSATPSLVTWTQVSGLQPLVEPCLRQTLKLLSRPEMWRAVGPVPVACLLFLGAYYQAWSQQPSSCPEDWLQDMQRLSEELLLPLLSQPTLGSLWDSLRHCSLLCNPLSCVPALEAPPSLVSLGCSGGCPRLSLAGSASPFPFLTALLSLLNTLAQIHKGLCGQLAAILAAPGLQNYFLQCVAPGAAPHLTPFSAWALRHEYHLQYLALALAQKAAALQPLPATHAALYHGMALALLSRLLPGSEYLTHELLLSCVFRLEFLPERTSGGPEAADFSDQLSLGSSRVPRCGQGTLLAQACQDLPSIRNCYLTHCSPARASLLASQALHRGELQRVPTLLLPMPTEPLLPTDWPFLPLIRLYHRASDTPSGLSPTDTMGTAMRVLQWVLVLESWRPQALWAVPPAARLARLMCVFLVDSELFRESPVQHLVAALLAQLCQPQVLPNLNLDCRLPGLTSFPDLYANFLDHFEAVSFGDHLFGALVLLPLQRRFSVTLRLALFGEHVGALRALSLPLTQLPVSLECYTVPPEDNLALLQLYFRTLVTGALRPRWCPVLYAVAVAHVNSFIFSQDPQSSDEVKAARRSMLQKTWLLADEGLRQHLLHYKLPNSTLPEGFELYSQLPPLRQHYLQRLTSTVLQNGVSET
Sequence of UniProt Q9H7B4 (Q9H7B4 whole entry, looked up): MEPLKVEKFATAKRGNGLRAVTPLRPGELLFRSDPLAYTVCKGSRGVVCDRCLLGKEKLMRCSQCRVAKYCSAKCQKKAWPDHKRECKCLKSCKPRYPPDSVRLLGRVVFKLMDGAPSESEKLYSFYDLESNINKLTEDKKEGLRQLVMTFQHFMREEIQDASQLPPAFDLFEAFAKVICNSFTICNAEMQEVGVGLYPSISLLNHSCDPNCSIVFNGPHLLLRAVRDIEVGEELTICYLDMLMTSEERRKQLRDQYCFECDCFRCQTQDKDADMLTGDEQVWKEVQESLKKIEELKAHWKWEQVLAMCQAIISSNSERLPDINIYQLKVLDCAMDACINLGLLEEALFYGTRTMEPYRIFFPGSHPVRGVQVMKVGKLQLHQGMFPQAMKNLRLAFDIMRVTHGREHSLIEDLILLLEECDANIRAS
Sequence of UniProt Q6GMV2 (Q6GMV2 whole entry, looked up): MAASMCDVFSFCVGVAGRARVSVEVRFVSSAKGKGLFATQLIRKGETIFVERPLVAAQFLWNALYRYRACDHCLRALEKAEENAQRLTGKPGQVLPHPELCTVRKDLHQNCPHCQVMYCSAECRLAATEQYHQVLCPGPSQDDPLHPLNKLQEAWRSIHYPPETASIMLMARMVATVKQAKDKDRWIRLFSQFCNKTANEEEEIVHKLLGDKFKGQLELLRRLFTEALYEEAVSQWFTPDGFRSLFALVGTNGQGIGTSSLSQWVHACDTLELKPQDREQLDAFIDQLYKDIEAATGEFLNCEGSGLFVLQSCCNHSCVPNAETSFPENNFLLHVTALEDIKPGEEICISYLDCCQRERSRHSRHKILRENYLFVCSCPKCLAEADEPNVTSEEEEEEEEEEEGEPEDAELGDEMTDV
Sequence of UniProt P08621 (P08621 whole entry): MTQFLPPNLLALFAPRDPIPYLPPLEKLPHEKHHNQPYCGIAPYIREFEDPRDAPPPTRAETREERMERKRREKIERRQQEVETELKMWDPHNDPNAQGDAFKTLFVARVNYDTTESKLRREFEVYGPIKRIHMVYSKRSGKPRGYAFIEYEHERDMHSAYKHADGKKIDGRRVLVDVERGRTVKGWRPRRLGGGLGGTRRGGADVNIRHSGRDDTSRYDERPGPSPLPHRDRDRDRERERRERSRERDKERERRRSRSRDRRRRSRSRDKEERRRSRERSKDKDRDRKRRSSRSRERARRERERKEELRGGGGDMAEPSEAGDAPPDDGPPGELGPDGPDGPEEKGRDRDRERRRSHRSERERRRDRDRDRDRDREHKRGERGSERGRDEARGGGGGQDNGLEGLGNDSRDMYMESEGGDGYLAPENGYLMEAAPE

Target	probe-labelled cysteine peptide fold change (10 µM)	probe-labelled cysteine peptide fold change (50 µM)
SLC22A15_Q8IZD6_438_NVGLGTCSMFSR (UniProt Q8IZD6)	0.0942	-0.0742
SMURF2_Q9HAU4_706_LFTIHQIDACTNNLPK (UniProt Q9HAU4)	-0.159	-0.59
SAE1_Q9UBE0_134_VDTEDIEKKPESFFTQFDAVCLTCCSR (UniProt Q9UBE0)	-0.00481	-1.27
RPS8_P62241_182_LLACIASRPGQCGR (UniProt P62241)	-0.207	-0.296
RNF31_Q96EP0_473_LSAPLPSSCGDPEK (UniProt Q96EP0)	-0.208	0.0977
RNPEP_Q9H4A4_69_CLEPEGAAELR (UniProt Q9H4A4)	0.063	0.0983
SLC25A5_P05141_257_KGTDIMYTGTLDCWR (UniProt P05141)	-0.111	-0.203
RNF214_Q8ND24_696_FWAQTNTNDTCPFCPTLK (UniProt Q8ND24)	0.35	1.12
RPL11_P62913_21+25_KLCLNICVGESGDR (UniProt P62913)	-0.0801	-0.334
SAFB2_Q14151_672_ERLQLECQR (UniProt Q14151)	-0.167	-0.742
RPS6_P62753_83_GHSCYRPR (UniProt P62753)	-0.077	0.137
SEMA4A_Q9H3S1_547_GNPEWACASGPMSR (UniProt Q9H3S1)	-0.0882	-0.865
RPL11_P62913_150_TGCIGAK (UniProt P62913)	-0.0968	-0.152
SMC3_Q9UQE7_1134_CDPAPFYLFDEIDQALDAQHR (UniProt Q9UQE7)	0.416	0.52
SAP30_O75446_184_AQLVEIVGCHFR (UniProt O75446)	0.0105	-0.181
SLC39A10_Q9ULF5_598_NYLCIEEEK (UniProt Q9ULF5)	-0.213	-0.202
RPP25_Q9BUL9_70_AIVFSGCGR (UniProt Q9BUL9)	0.319	-0.143
RNF214_Q8ND24_675_LVQPSELHPMACTHVLHK (UniProt Q8ND24)	0.0646	0.0132
RNF14_Q9UBS8_350_LTYHGVSPCK (UniProt Q9UBS8)	-0.0421	-0.206
SEC63_Q9UGP8_295_KNEPPLTCPYSLK (UniProt Q9UGP8)	-0.404	-1.57
SLC9A3R1_O14745_206_IVEVNGVCMEGK (UniProt O14745)	0.165	-0.0744
SETD2_Q9BYW2_836_ISSNSFMNVHLESKPVICDSR (UniProt Q9BYW2)	0.115	0.0162

Target	probe-labelled cysteine peptide fold change (10 µM)	probe-labelled cysteine peptide fold change (50 µM)
SCCPDH_Q8NBX0_238_WPISYCR (UniProt Q8NBX0)	-0.242	-1.65
RPLP0_P05388_27_CFIVGADNVGSK (UniProt P05388)	0.0238	0.0907
SLX4_Q8IY92_318_CLDEAEK (UniProt Q8IY92)	-0.0818	0.0245
SNRNP200_O75643_1278_VVSDRWLSCETQLPVSFR (UniProt O75643)	-0.0123	-0.0331
SF1_Q15637_282_CGGAGHIASDCK (UniProt Q15637)	0.0635	-0.0325
SCAF11_Q99590_506_KLENTGIEANVLCLESEISENILEK (UniProt Q99590)	-0.478	0.011
RNH1_P13489_323+330_SCSFTAACCSHFSSVLAQNR (UniProt P13489)	-0.0759	-0.562
SFSWAP_Q12872_307_CNRLEELMK (UniProt Q12872)	-0.382	-1.12
SART3_Q15020_182_DYICPNIWLEYGQYSVGGIGQK (UniProt Q15020)	0.208	0.164
SLPI_P03973_51+57_YKKPECQSDWQCPGK (UniProt P03973)	-0.847	-1.07
SMYD3_Q9H7B4_261+263_DQYCFECDCFR (UniProt Q9H7B4)	-0.0235	-0.599
RSBN1_Q5VWQ0_318_DEQLCR (UniProt Q5VWQ0)	-0.206	-0.556
RTN3_O95197-3_42_SCSSSCAVHDLIFWR (UniProt O95197)	-2.02	-1.97
RPL7A_P62424_182_MGVPYCIIK (UniProt P62424)	0.17	-0.0867
SNRNP70_P08621_39_HHNQPYCGIAPYIR (UniProt P08621)	-0.0761	-0.168
SMCHD1_A6NHR9_444_YHPFLYDRETYPDDPCFPSK (UniProt A6NHR9)	-0.159	-0.206
RNH1_P13489_30_WAELLPLLQQCQVVR (UniProt P13489)	0.0863	0.0624
SAMM50_Q9Y512_403_THFFLNAGNLCNLNYGEGPK (UniProt Q9Y512)	0.022	0.169
SATB1_Q01826_91_GTMLPVFCVVEHYENAIEYDCKEEHAEFVLVR (UniProt Q01826)	-0.0836	-0.32
SEC63_Q9UGP8_671_EQTLISMPYHVCTLK (UniProt Q9UGP8)	0.235	0.336
SLK_Q9H2G2_1138_DLQLQCEANVR (UniProt Q9H2G2)	0.0336	0.0461
SEPT5_Q99719_278_LYPWGIVEVENQAHCDFVK (UniProt Q99719)	0.194	0.135

Target	probe-labelled cysteine peptide fold change (10 µM)	probe-labelled cysteine peptide fold change (50 µM)
RNF20_Q5VTR2_960_CNAAFGANDFHR (UniProt Q5VTR2)	0.279	0.358
SDCCAG8_Q86SQ7_236_CEIEESQLK (UniProt Q86SQ7)	0.069	-0.322
SLC25A28_Q96A46_49_GAGGGEAGACRPPVR (UniProt Q96A46)	-0.368	-0.406
SLC25A5_P05141_257_GTDIMYTGTLDCWRK (UniProt P05141)	-0.0476	-0.127
RPUSD2_Q8IZ73_246_LLAENEDVVVVDKPSSIPVHPCGR (UniProt Q8IZ73)	-0.561	-1.57
RPAP1_Q9BWH6_185_GPSVGEVVPNVGPPEGAVTCETPTPR (UniProt Q9BWH6)	0.902	1.33
RNH1_P13489_199_DSPCQLEALKLESCGVTSDNCR (UniProt P13489)	-0.339	-1.17
SEC63_Q9UGP8_295_NEPPLTCPYSLK (UniProt Q9UGP8)	-0.343	-1.34
SEMA4D_Q92854_370_PRPGACIDSEAR (UniProt Q92854)	-0.224	-1.22
SATB1_Q01826_173_IQLHSCPK (UniProt Q01826)	-0.0552	-0.188
SMNDC1_O75940_214_VGVGTCGIADKPMTQYQDTSK (UniProt O75940)	0.155	-0.732
SAP30BP_Q9UHR5_127_CSNHLQDK (UniProt Q9UHR5)	-0.0884	-0.31
RPS6KA3_P51812_436_EDIGVGSYSVCK<|>RPS6KA2_Q15349_429_EDIGVGSYSVCK (UniProt Q15349+P51812)	-0.569	-1.64
SIN3B_O75182_1138_TLCETVHVHGLPVTR (UniProt O75182)	-0.165	0.0678
SAE1_Q9UBE0_295_YCFSEMAPVCAVVGGILAQEIVK (UniProt Q9UBE0)	-0.252	0.0287
RTN4IP1_Q8WWV3_130_DVSGVVMECGLDVK (UniProt Q8WWV3)	0.0949	0.461
RPS6_P62753_12_KLNISFPATGCQK (UniProt P62753)	0.00268	1.18
SMYD5_Q6GMV2_136_LAATEQYHQVLCPGPSQDDPLHPLNK (UniProt Q6GMV2)	-0.0142	-0.404
SLITRK4_Q8IW52_661_HEGLGNPDCGSMQLQLR (UniProt Q8IW52)	-0.281	-0.498
RPS6KA1_Q15418_432_ETIGVGSYSECKR (UniProt Q15418)	-1.06	-2.91
